Test results reported in the supplement of paper PMC10849652.
About 8,800 targets were measured; listed, in parts, are those with a hit and a random draw of the rest. About 0.5% of all pairs of compound and target were hits.

Legend:
Experiment in all cases: log2 fold change, soluble protein after heating vs DMSO (PISA); higher = thermal stabilisation; K562 lysate, 10 uM; active = over 0.2 and 3.5 SD of the protein, either way, in both replicates (recomputed)
[1] = compound: C1=CC=C(C=C1)[C@H](COC2=CC3=C(C=C2)NC(=O)N3)NC(=O)C4=CC=CN(C4=O)CC5=CC(=C(C=C5)F)F
Procedure, shortened: (§1)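 K562 pellets were dounce-homogenised in PBS pH 7.4 containing 1 mM MgCl2, and the crude extract, at 1 mg/mL protein, was exposed to 10 μM compound for 30 min. Aliquots were heated for 3 min across 48°C-58°C, pooled, brought to 0.5% NP-40 at 4°C and spun at 21,000xg for 90 min, with the supernatant taken as soluble protein. TMTpro 16plex LC-MS/MS with equalised channel sums quantified that protein. Values are log-two fold changes in thermal stability relative to solvent controls, taken from duplicates.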

[2] = compound: CC1=C(SC2=C1C(=N[C@H](C3=NN=C(N32)C)CC(=O)N)C4=CC=C(C=C4)Cl)C
Procedure, shortened: as §1

[3] = compound: CC1=C2C(=CC=C1)N=C(N(C2=O)C3=CC=CC=C3C)CN4C=NC5=C(N=CN=C54)N
Procedure, shortened: as §1

[4] = compound: Cc1sc2c(c1C)C(c1ccc(Cl)cc1)=N[C@@H](CC(=O)OC(C)(C)C)c1nnc(C)n1-2
Procedure, shortened: as §1

[5] = compound: c1ccc([C@@H]2C[C@H]2NC2CCNCC2)cc1
Procedure, shortened: as §1

Measured: log2 fold change

FKBP8 isoform 2 (UniProt Q14318)
Sequence of UniProt Q14318 (Q14318 whole entry, looked up): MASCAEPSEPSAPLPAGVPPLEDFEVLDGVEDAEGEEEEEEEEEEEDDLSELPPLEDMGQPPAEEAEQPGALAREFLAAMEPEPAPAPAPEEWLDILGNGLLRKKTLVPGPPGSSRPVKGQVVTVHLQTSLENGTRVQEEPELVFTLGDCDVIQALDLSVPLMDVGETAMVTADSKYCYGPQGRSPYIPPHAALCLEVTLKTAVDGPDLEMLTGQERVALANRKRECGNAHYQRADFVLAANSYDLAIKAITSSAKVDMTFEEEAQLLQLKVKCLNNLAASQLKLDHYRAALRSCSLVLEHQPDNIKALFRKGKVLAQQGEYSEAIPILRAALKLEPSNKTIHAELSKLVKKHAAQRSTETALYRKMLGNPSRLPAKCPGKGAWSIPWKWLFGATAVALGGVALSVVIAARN
inactive: [1] -0.061 | [2] 0.012 | [3] -0.023 | [4] -0.084 | [5] 0.043

EXOC4 (UniProt Q96A65)
Sequence of UniProt Q96A65 (Q96A65 whole entry, looked up): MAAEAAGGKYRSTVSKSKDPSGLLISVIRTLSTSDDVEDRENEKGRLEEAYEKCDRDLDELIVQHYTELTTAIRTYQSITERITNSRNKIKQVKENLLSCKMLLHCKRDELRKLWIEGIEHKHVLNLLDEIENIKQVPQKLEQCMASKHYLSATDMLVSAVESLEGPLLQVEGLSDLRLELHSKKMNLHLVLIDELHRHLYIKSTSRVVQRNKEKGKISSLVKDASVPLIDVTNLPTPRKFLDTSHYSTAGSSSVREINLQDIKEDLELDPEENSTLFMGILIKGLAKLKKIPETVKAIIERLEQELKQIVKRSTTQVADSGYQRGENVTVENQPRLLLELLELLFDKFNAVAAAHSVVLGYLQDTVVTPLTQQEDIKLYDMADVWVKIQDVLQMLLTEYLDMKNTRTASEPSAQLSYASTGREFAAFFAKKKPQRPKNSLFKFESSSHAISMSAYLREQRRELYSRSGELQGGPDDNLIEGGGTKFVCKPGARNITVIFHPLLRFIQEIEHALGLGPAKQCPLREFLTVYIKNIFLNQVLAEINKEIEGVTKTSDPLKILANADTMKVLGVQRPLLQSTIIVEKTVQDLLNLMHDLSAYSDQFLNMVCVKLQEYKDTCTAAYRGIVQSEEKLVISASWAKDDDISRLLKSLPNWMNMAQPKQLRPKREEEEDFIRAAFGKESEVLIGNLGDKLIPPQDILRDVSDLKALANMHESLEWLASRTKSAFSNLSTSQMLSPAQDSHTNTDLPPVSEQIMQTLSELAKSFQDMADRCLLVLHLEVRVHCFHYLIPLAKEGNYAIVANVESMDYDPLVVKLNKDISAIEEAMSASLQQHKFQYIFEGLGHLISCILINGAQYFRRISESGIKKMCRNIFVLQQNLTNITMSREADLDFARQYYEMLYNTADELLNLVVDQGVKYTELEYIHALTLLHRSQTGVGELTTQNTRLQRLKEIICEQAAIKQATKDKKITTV
inactive: [1] -0.001 | [2] 0.009 | [3] 0.016 | [4] 0.063 | [5] 0.054

FTSJ1 (UniProt Q9UET6)
Sequence of UniProt Q9UET6 (Q9UET6 whole entry, looked up): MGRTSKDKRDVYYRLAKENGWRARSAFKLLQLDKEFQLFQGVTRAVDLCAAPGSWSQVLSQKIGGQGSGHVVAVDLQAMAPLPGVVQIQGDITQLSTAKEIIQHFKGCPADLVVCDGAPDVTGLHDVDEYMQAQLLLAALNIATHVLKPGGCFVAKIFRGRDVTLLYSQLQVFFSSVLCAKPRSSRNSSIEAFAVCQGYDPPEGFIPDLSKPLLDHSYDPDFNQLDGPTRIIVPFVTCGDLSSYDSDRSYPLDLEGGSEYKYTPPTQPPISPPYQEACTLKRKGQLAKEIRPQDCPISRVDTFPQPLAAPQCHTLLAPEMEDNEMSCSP
inactive: [1] 0.016 | [2] 0.013 | [3] -0.025 | [4] -0.005 | [5] 0.048

FASTKD5 (UniProt Q7L8L6)
Sequence of UniProt Q7L8L6 (Q7L8L6 whole entry, looked up): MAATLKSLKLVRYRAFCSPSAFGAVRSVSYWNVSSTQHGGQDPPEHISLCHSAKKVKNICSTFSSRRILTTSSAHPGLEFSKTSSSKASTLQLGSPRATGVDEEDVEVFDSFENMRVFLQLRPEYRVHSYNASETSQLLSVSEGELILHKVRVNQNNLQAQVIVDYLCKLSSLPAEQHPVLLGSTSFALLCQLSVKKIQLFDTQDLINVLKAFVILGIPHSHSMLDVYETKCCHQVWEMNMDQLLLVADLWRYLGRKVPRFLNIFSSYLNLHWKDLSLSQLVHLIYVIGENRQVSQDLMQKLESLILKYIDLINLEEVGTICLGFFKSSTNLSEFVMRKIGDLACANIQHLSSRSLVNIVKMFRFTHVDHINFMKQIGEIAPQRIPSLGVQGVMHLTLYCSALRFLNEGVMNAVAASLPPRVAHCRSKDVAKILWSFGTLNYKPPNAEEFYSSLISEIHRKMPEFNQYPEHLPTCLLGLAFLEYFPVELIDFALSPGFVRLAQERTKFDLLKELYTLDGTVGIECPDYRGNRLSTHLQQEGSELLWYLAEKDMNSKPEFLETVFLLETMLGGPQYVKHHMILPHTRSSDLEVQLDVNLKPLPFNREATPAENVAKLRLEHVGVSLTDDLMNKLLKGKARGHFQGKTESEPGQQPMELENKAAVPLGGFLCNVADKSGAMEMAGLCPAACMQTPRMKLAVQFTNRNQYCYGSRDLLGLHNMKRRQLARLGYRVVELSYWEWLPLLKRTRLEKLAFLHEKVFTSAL
inactive: [1] -0.168 | [2] -0.056 | [3] -0.024 | [4] -0.002 | [5] 0.133
